A short description of test [1]: A CellTox Green Cytotoxicity Assay to monitor cytotoxicity in HEK293 cells - 32 hour (AID 1224881). Note: nearly all actives have a fitted effect of over 40% in size. Note: potency is the fitted concentration of half-maximal effect. In a few lines:
(§1)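 Dead-cell fluorescence measured kinetically: asymmetric cyanine dye, HEK293, 600 cells/well, 5 h settle, 23 nL cpd/DMSO, 37 C, reads 0–40 h every 8 h.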

The nature of test [2]: A CellTox Green Cytotoxicity Assay to monitor cytotoxicity in HepG2 cells - 0 hour (AID 1224882). Note: nearly all actives have a fitted effect of over 35% in size. Note: potency is the fitted concentration of half-maximal effect. The method in brief:
(§2)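 First, HepG2 cells (600/well) mixed with reagent were plated; second, after 5 h at 37 C they received compounds via pintool; third, fluorescence was measured at 0 h through 40 h at 8 h intervals.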

Test [3] can be described thus: A CellTox Green Cytotoxicity Assay to monitor cytotoxicity in HepG2 cells - 32 hour (AID 1224883). Note: nearly all actives have a fitted effect of over 50% in size. Note: potency is the fitted concentration of half-maximal effect. The method in brief: as §2
Test [4] in a line: A CellTox Green Cytotoxicity Assay to monitor cytotoxicity in HEK293 cells - 8 hour (AID 1224884). Note: nearly all actives have a fitted effect of over 35% in size. Note: potency is the fitted concentration of half-maximal effect. In a few lines: as §1
Test [5] in a line: qHTS RealTime-Glo MT Cell Viability Assay in HepG2 cells - 16 hour (AID 1224885). Note: nearly all actives have a fitted effect of over 50% in size. In a few lines: (§3)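 Cell number in HepG2 cultures estimated from NanoLuc luminescence generated by metabolic reduction of a prosubstrate by living cells. The homogeneous, nonlytic format allowed repeated reads at 0, 8, 16, 24, 32 and 40 h of compound exposure.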
A short description of test [6]: qHTS RealTime-Glo MT Cell Viability Assay in HEK293 cells - 24 hour (AID 1224886). Note: nearly all actives have a fitted effect of over 50% in size. Note: potency is the fitted concentration of half-maximal effect. In a few lines:
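Homogeneous bioluminescent viability format in HEK293 cells (600 cells/well). Following 5 h at 37 C/5% CO2, 23 nL compound was pintooled; the signal was measured repeatedly during 40 h incubation.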

Test [7] in a line: qHTS RealTime-Glo MT Cell Viability Assay in HEK293 cells - 8 hour (AID 1224887). Note: nearly all actives have a fitted effect of over 50% in size. Note: potency is the fitted concentration of half-maximal effect. The method in brief: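 600 HEK293 cells per well, dispensed already mixed with RealTime-Glo MT reagents. Compound dosing came 5 h later. The same wells were read for luminescence at 0, 8, 16, 24, 32 and 40 h of exposure at 37 C.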
Test [8] can be described thus: A CellTox Green Cytotoxicity Assay to monitor cytotoxicity in HEK293 cells - 16 hour (AID 1224888). Note: nearly all actives have a fitted effect of over 35% in size. Note: potency is the fitted concentration of half-maximal effect. In a few lines:
as §1

Test [9] in a line: A CellTox Green Cytotoxicity Assay to monitor cytotoxicity in HepG2 cells - 8 hour (AID 1224890). Note: nearly all actives have a fitted effect of over 45% in size. Note: potency is the fitted concentration of half-maximal effect. The method in brief:
as §2

Test [10] in a line: qHTS assay to identify small molecule antagonists of the estrogen receptor alpha (ER-alpha) signaling pathway using the BG1 cell line in the presence of 0.1 nM 17-beta-estradiol - cell viability counter screen (AID 1259241). Note: nearly all actives have a fitted effect of over 40% in size. Note: potency is the fitted concentration of half-maximal effect. In a few lines: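 VM7Luc4E2, 4,000 cells/well, phenol red-free medium + 10% charcoal-stripped FBS; 24 hr plating; cpd + 0.1 nM E2 final, 22 hr 37C/5% CO2; CellTiter-Fluor 30 min, fluorescence.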

Test [11] in a line: qHTS assay to identify small molecule antagonists of the androgen receptor (AR) signaling pathway using the MDA cell line in the presence of 0.5 nM R1881 - cell viability counter screen (AID 1259242). Note: nearly all actives have a fitted effect of over 45% in size. Note: potency is the fitted concentration of half-maximal effect. In a few lines: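 qHTS format. MDA-kb2 (MMTV-luc, AR/GR responsive) + cpd + 0.5 nM R1881 final, 16 hr 37C/0% CO2 → CellTiter-Fluor 30 min → fluorescence intensity.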
A general note: qHTS replaces the single test concentration by a dilution series.

The target of test [12] is Androgen receptor (Homo sapiens) (UniProt P10275). In words: qHTS assay to identify small molecule antagonists of the androgen receptor (AR) signaling pathway using the MDA cell line in the presence of 0.5 nM R1881 (AID 1259243). Note: nearly all actives have a fitted effect of over 50% in size. Note: potency is the fitted concentration of half-maximal effect. The method in brief: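 Antagonist mode quantitative HTS in MDA-kb2 MMTV-luciferase cells, agonist R1881 at 0.5 nM final, 16 hr exposure at 37C and 0% CO2, luminescent detection.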
Androgen receptor (Homo sapiens), sequence (P10275 whole entry, looked up): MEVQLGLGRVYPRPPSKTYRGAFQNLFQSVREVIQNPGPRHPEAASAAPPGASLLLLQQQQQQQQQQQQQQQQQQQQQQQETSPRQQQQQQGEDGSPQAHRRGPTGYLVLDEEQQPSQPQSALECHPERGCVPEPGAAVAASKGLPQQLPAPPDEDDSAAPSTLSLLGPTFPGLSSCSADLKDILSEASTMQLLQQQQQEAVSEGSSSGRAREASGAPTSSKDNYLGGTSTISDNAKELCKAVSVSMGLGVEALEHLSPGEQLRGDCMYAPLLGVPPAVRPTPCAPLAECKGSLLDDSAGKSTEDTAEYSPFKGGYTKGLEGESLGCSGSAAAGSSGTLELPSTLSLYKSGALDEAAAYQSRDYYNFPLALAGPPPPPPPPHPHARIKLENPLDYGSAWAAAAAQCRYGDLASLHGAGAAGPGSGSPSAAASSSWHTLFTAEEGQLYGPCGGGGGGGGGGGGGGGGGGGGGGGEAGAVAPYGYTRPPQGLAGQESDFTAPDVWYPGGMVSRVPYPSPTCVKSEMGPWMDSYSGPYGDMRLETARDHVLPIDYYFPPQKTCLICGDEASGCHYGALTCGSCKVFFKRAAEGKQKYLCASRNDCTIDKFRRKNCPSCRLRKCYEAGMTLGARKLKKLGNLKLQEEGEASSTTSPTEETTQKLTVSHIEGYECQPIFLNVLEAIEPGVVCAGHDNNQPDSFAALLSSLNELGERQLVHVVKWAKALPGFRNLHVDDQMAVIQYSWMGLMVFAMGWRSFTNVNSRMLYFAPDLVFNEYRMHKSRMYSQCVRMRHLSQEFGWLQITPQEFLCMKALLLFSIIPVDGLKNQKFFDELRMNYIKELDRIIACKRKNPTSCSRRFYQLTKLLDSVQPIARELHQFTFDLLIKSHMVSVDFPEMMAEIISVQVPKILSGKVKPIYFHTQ

Test [13] is described as follows: qHTS assay to identify small molecule phospholipidosis (PLD) inducers (AID 1259344; active = well fitted curve in the direction sought with a large enough effect; an effect the other way counts as inactive or inconclusive). The method in brief:
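After 4 h attachment on collagen I, HepG2 cells were dosed with compound alongside LipidTOX Red, kept 24 h at 37 C, fixed, and imaged for lamellar phospholipid pits.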

A short description of test [14]: qHTS assay to identify small molecule HDAC inhibitors (AID 1259364).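 Note: wild-type HCT-116 cells with endogenous class I/II HDAC activity; top concentration of the series differs between compounds; nearly all actives have a fitted effect of over 45% in size.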 In a few lines:
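Quantitative high-throughput format: overnight-seeded HCT-116 cells got compounds for 2 hr at 37C; HDAC-Glo I/II reagent added, 30 min RT, luminescence measured.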

The nature of test [15]: qHTS assay to identify small molecule HDAC inhibitors - cell viability counter screen (AID 1259365). Note: nearly all actives have a fitted effect of over 50% in size. Note: potency is the fitted concentration of half-maximal effect. The method in brief:
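Luminescence from CellTiter-Glo, developed 30min at room temperature, reports viability of wild-type HCT-116 cells treated 2hr with compounds at 37 C and 5% CO2 after overnight plating.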

Test [16] in a line: qHTS assay to identify small molecule agonists of the sonic hedgehog signaling (Shh) pathway - cell viability counter screen (AID 1259366). Note: nearly all actives have a fitted effect of over 50% in size. Note: potency is the fitted concentration of half-maximal effect. The method in brief:
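Cytotoxicity counter screen run in the same wells as the Shh reporter assay. NIH/3T3 cells carrying a Gli1 response element–driven luciferase were treated with DMSO-dissolved compounds for 24hr, and live-cell protease activity was measured with CellTiter-Fluor.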

The nature of test [17]: qHTS assay to identify small molecule antagonists of the sonic hedgehog signaling (Shh) pathway - cell viability counter screen (AID 1259367). Note: nearly all actives have a fitted effect of over 55% in size. Note: potency is the fitted concentration of half-maximal effect. The method in brief:
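Conditioned medium drove Shh signaling in 3T3 Gli1-Luc cells exposed to compounds at 37C and 5% CO2. Viability was determined from CellTiter-Fluor fluorescence, with reagent incubated 1 hr after 23 hr of treatment.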

Test [18] in a line: qHTS assay to identify small molecule agonists of the sonic hedgehog signaling (Shh) pathway (AID 1259368; calls by dose curve;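 note: NIH/3T3-derived 3T3Gli1-Luc cells carrying a stable Gli1-driven firefly luciferase reporter; series mostly up to about 92 µM; nearly all actives have a fitted effect of over 15% in size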). The method in brief:
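Quantitative high-throughput format using a Gli1-driven firefly luciferase reporter line derived from NIH/3T3 cells. After a 24 hr compound treatment at 37 C and 5% CO2, luminescence reported Gli1 response element activity.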

Test [19] can be described thus: qHTS RealTime-Glo MT Cell Viability Assay in HepG2 cells - 0 hour (AID 1224889). Note: nearly all actives have a fitted effect of over 50% in size. In a few lines: as §3
In test [20] the target is Estrogen receptor (Homo sapiens) (UniProt P03372). In words: qHTS assay to identify small molecule antagonists of the estrogen receptor alpha (ER-alpha) signaling pathway using the BG1 cell line in the presence of 0.1 nM 17-beta-estradiol (AID 1259244). Note: nearly all actives have a fitted effect of over 50% in size. In a few lines: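 Reporter is a stably transfected luciferase under four estrogen responsive elements in VM7Luc4E2 cells expressing native full-length ER-alpha; inhibition of 0.1 nM (final) 17beta-estradiol-driven signal over 22 h is read by luminescence.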
Estrogen receptor (Homo sapiens), sequence (P03372 whole entry, looked up): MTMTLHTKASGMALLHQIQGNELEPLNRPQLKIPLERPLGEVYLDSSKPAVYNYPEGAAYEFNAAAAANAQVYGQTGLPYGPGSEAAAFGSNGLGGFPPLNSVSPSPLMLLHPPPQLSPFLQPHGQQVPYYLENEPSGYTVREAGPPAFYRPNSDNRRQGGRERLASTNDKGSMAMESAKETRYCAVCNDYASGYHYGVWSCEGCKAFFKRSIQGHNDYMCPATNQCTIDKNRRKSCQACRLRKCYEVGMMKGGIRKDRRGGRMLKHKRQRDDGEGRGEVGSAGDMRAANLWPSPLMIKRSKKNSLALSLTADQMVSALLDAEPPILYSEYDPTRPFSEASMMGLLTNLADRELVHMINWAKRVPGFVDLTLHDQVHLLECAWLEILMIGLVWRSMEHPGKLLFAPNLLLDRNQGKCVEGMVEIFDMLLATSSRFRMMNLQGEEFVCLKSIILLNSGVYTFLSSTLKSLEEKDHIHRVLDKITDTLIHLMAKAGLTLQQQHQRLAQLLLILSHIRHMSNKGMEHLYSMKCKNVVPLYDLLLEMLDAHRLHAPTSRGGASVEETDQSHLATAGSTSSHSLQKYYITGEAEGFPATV

Several values for one entry are separate records, joined by “and”; a condition that tells them apart may be missing. Equal values may be shown once. Results filed as inconclusive are left out. Some compounds were tested as several samples or in several runs, with calls that do not always agree. Activity calls are given as the source filed them. Unless noted, calls come from the whole dose curve; as a rule, active = well fitted curve in the direction sought with a large enough effect in the repeat runs; inconclusive = weak or mixed curves; inactive = no such curve, though single readings can be large; an effect the other way counts as inactive or inconclusive.
% is set by controls: 0 for no effect and ±100 for the full control effect.

As to `CCCCCCc1ccc(O)cc1O`, the Potency in [1] is 49.1 µM (active) and 49 µM (active) and inactive; in [3], 49.1 µM (active) and 38.9 µM (active) and 21.3 µM (active); in test [6] it was 19.6 µM (active) and 11 µM (active); in test [7] it was 15.5 µM (active) and 9.77 µM (active); in test [9], “inactive and 49 µM (active)”; in test [12], 43.4 µM (active) and 48.6 µM (active) and 23.7 µM (active). The Potency in test [16] was 48.7 µM (active) and 61.1 µM (active) and inactive; in [17], 61.1 µM (active) and inactive. For the same molecule, the Potency result in test [2], in [4], in test [5], in [8], in [10] and in [11] was “inactive” each time. The Potency entry in test [13], in [14] and in test [15] was “inactive” throughout. The outcome in [18] was inactive.

`Cc1c(C(=O)O)c(O)cc2c1C(=O)c1c(O)c([C@@H]3O[C@H](CO)[C@@H](O)[C@H](O)[C@H]3O)c(O)c(O)c1C2=O`: the Potency result in test [1], in test [2], in test [3], in test [4], in [5] and in [6] was “inactive” in each case. Further, the Potency result in test [7], in test [8], in [19], in [9], in test [20] and in [13] was “inactive” each time. The Potency result in test [14] was “inactive”. Also, the Potency is 33.5 µM (active) and 21.7 µM (active) in test [10]; 37.6 µM (active) and 27.3 µM (active) in test [11]; 27.3 µM (active) and inactive in test [15]; 26.6 µM (active) and 27.3 µM (active) in test [16]; 29.9 µM (active) and 27.3 µM (active) in test [17]. Besides, the outcome in test [18] was inactive.

Regarding `COc1ccc2c(c1)c(CC(=O)O)c(C)n2C(=O)c1ccc(Cl)cc1`, the Potency entry in test [1], in [2], in [3], in test [4], in test [5] and in test [6] was “inactive” in each case. The Potency result in [7], in test [8], in [19], in [9], in test [10] and in test [11] was “inactive” throughout. Moreover, the Potency entry in test [12], in test [20], in test [14], in test [15], in test [16] and in test [17] was “inactive” throughout. Besides, in [13], the PLD induction is 14.5% [at 7.66 µM] (inactive). Also, the call in [18] was inactive.

Consider `O=C1OC2(c3ccccc31)c1cc(Br)c(O)c(Br)c1Oc1c2cc(Br)c(O)c1Br`, for which the Potency in [1] was 4.97 µM (active) and 7.11 µM (active) and 21.3 µM (active); in test [2] it was 9.92 µM (active) and 11.3 µM (active) and 23.9 µM (active); in [3] it was 5.58 µM (active) and 14.2 µM (active) and 23.9 µM (active); in test [4], 5.58 µM (active) and 12.7 µM (active) and 19 µM (active); in test [8], 4.43 µM (active) and 7.11 µM (active) and 19 µM (active); in test [9], 5.58 µM (active) and 14.2 µM (active) and 21.3 µM (active). For the same molecule, the Potency in test [10] is 7.81 µM (active) and 22.3 µM (active) and 11.9 µM (active); in test [11], 4.93 µM (active) and 25 µM (active) and 10.6 µM (active). Moreover, the Potency entry in test [5], in test [6], in test [7], in test [20], in test [13] and in test [14] was “inactive” in each case. Moreover, the Potency result in test [15], in [16] and in test [17] was “inactive” throughout. For the same molecule, the result in [18] was inactive.

As to `CN(C)CCOC(c1ccccc1)c1ccccc1`, the Potency entry in [1], in test [2], in [3], in test [4], in test [5] and in test [6] was “inactive” each time. Besides, the Potency result in test [7], in [8], in test [9], in test [10], in [11] and in test [12] was “inactive” in each case. The Potency result in test [20], in [13], in [14], in test [15], in test [16] and in test [17] was “inactive” throughout. For the same molecule, the result in test [18] was inactive.

The values above are taken from PubChem BioAssay (Tox21).
